Our source for the Potency and outcome values is PubChem BioAssay (NCATS).

Records with an inconclusive call do not appear. Where a call stands in place of a potency, no number is given. Activity calls are given as the source filed them. Calls come from the whole dose curve; as a rule, active = well fitted curve in the direction sought with a large enough effect; inconclusive = small, poorly fitted or top-dose-only effect, or another doubt; inactive = no such curve, though single readings can be large; an effect the other way counts as inactive or inconclusive.

The subject of experiment [1] is Zika virus NS2B-NS3 protease. Nature of the experiment: Primary screen GU AMC qHTS for Zika virus inhibitors (AID 1347154). Note: nearly all actives have a fitted effect of over 70% in size. Note: potency is the fitted concentration of half-maximal effect. An outline of the steps:
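Unlinked Zika NS2B hydrophilic domain/NS3 protease domain noncovalent complex (25 nM final) in 10 mM Tris-HCl pH 8.0, 0.01% Tween 20, with AMC peptide substrate. Fluorescence (ex 340, em 450 nm) change over 15 min, room temperature; percent inhibition fitted to 4-parameter Hill equation.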
For orientation: qHTS replaces the single test concentration by a dilution series.

For experiment [2], the system named is Zika virus NS2B-NS3 protease (unlinked complex). Nature of the experiment: Primary screen GU Rhodamine qHTS for Zika virus inhibitors: Unlinked NS2B-NS3 protease assay (AID 1347159). Note: nearly all actives have a fitted effect of over 60% in size. Note: potency is the fitted concentration of half-maximal effect. In a few lines:
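Buffer 10 mM Tris-HCl pH 8.0, 0.01% Tween 20. Unlinked protease 25 nM; compound preincubation 15 min, RT, protected from light. Substrate Rhod110, 1.5 microM; ~15% conversion in 15 min.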

Experiment [3] has as its system Zika virus NS2B-NS3 protease (linked construct). The experiment is described as follows: Primary screen NINDS Rhodamine qHTS for Zika virus inhibitors (AID 1347160). Note: nearly all actives have a fitted effect of over 55% in size. Note: potency is the fitted concentration of half-maximal effect. An outline of the steps: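 Aprotinin served as in-plate control. Conditions: 25 nM linked NS2B-NS3, pH 8.0 Tris buffer, titrated compounds, 15 min preincubation and 15 min reaction with 1.5 microM Rhod110 substrate at room temperature.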

Experiment [4] is described as follows: qHTS to identify inhibitors of the type 1 interferon - major histocompatibility complex class I in skeletal muscle: primary screen against the NCATS Pharmaceutical Collection (AID 1347407).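 Note: luminescence of HiBiT knocked into endogenous HLA-B as interferon-induced MHC class I level.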 In a few lines:
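Cells were seeded with 4 ng/ml IFN-beta, incubated 1 h, then dosed with compounds over eight 1:5 steps up to 46 uM final. After 24 h at 37 C, HiBiT lytic reagent was added and luminescence read after 10 min lysis in the dark.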

Turning to `CCOc1ccc(Cc2cc([C@@H]3O[C@H](CO)[C@@H](O)[C@H](O)[C@@H]3O)ccc2Cl)cc1`, the Potency entry in experiment [1] was “inactive”. As to `COc1ccc(CC2=NN3C([C@@H](CCc4ccccc4)[C@@H](C)O)=NC(C)C3C(=O)N2)cc1OC` (some centres not stated), the Potency result in experiment [1] was “inactive”. In the case of `Cc1cc(-c2ccc(CC(=O)Nc3ccc(-c4cccnc4)cc3)cc2)ccn1`, the Potency entry in experiment [1] was “inactive”.

In the case of `Cc1ccnc(NS(=O)(=O)c2ccc(NC(=O)Nc3ccc(S(=O)(=O)Nc4nccc(C)n4)cc3)cc2)n1`, the Potency in experiment [1] is 24.1 µM (active). The Potency result in experiment [2] is “inactive”. With `CCc1cc(Nc2nccc(-c3c(-c4ccc(OC)c(C(=O)Nc5c(F)cccc5F)c4)nc4ccccn34)n2)c(OC)cc1N1CCC(N2CCN(S(C)(=O)=O)CC2)CC1`, the Potency result in experiment [1], in experiment [2] and in experiment [3] was “inactive” in each case.

With `COCCNCCCn1c(C(=O)CF)c(-c2ccc(C)cc2)c2c(N)ncnc21`, in experiment [1], the Potency entry was “inactive”. As for `CS(=O)(=O)Oc1ccc2c(NC(N)=O)c(C(=O)c3ccc(Cl)cc3Cl)oc2c1`, in experiment [1], the Potency result was “inactive”. Turning to `Fc1ccc(Cl)cc1-c1nc(Nc2ccncc2)c2nccnc2n1`, in experiment [1], the Potency result is “inactive”. Turning to `c1ccc(-c2nn3c(c2-c2ccnc4cc(OCCN5CCOCC5)ccc24)CCC3)nc1`, in experiment [1], the Potency entry was “inactive”. In the case of `COc1ccc([C@@H]2CC(=O)c3c(O)cc(O[C@@H]4O[C@H](CO[C@@H]5O[C@@H](C)[C@H](O)[C@@H](O)[C@@H]5O)[C@@H](O)[C@H](O)[C@@H]4O)cc3O2)cc1O`, the Potency result in experiment [1] is “inactive”. In the case of `COc1ccc(-c2c(-c3ccc(O)cc3O)n[nH]c2C)cc1`, in experiment [1], the Potency result is “inactive”. With `CN(C)c1ccc(Nc2nc(N)n(C(=O)c3c(F)cccc3F)n2)cc1`, the Potency entry in experiment [1], in experiment [2] and in experiment [3] was “inactive” each time. Regarding `CC1(C)CNc2cc(NC(=O)c3cccnc3NCc3ccncc3)ccc21`, the Potency result in experiment [1], in experiment [2] and in experiment [3] was “inactive” each time. `CC(C)(C)OC(=O)CN(Cc1ccc(Cl)cc1)Cc1ccc([N+](=O)[O-])s1`: the Potency entry in experiment [1] is “inactive”. Turning to `O=S(=O)(N=Cc1c(O)ccc2ccccc12)c1cccs1`, the Potency entry in experiment [1] was “inactive”. As for `CCn1c(-c2nonc2N)nc2cnc(Oc3cccc(NC(=O)c4ccc(OCCN5CCOCC5)cc4)c3)cc21`, the Potency result in experiment [1] is “inactive”. Turning to `CN(C)c1ccc(C2Nc3ccc4ccccc4c3C3=C2C(=O)CC(C)(C)C3)cc1Br` (configuration not stated), the Potency entry in experiment [1], in experiment [2] and in experiment [3] was “inactive” in each case. Turning to `COc1cc(Oc2ccnc3cc(OC)c(OC)cc23)ccc1NC(=O)NC(C)c1nccs1` (configuration not stated), the Potency result in experiment [2] and in experiment [3] was “inactive” in each case. Consider `CC[C@H](Nc1ncnc2nc[nH]c12)c1nc2cccc(F)c2c(=O)n1-c1ccccc1`, for which the Potency result in experiment [3] is “inactive”. On to `COc1cc(F)c(F)c(Nc2ccc(I)cc2F)c1NS(=O)(=O)C1(C[C@H](O)CO)CC1`, for which the Potency result in experiment [1] and in experiment [3] was “inactive” each time. As for `Cn1cnc2c(F)c(Nc3ccc(Br)cc3Cl)c(C(=O)NOCCO)cc21`, the Potency result in experiment [1], in experiment [2] and in experiment [3] was “inactive” throughout.

Regarding `CN(C(=O)c1ccc(F)cc1C(F)(F)F)C1CCN(c2nnc(-c3ccnn3C)c3ccccc23)CC1`, the Potency result in experiment [1], in experiment [2] and in experiment [3] was “inactive” each time.

Turning to `COc1ccc(CCN2CCN(CCCc3ccccc3)CC2)cc1OC`, the Potency entry in experiment [1], in experiment [2] and in experiment [3] was “inactive” each time. Consider `CC(C)OC(=O)C1=CN(C(=O)c2ccc(F)c(F)c2)CC(C)(C)c2c1[nH]c1ccccc21`, for which the Potency result in experiment [1], in experiment [2] and in experiment [3] was “inactive” each time.

For `Cc1ccc(-n2nc(C(C)(C)C)cc2NC(=O)Nc2ccc(OCCN3CCOCC3)c3ccccc23)cc1`, the compound was called inactive in experiment [4]. Take `CN(C)C(=O)c1ccc(S(=O)(=O)c2ccc(NC(=O)[C@@](C)(O)C(F)(F)F)c(Cl)c2)cc1`: the Potency entry in experiment [1], in experiment [2] and in experiment [3] was “inactive” throughout. In the case of `CC1(C)Cc2c(-c3ccccc3)c(-c3ccc(Cl)cc3)c(CC(=O)O)n2C1`, the Potency in experiment [2] was 10 µM (active). For the compound `CNC(=O)c1ccccc1Sc1ccc2c(/C=C/c3ccccn3)n[nH]c2c1`, the compound was called inactive in experiment [4]. For the compound `Cc1n[nH]c(C)c1Cc1sc2c(c1C(=O)N1C[C@H](O)CO1)c(=O)n(C)c(=O)n2CC(C)C`, the Potency result in experiment [1] and in experiment [3] was “inactive” throughout.

On to `CCCS(=O)(=O)Nc1ccc(F)c(C(=O)c2c[nH]c3ncc(Cl)cc23)c1F`, for which the Potency result in experiment [1], in experiment [2] and in experiment [3] was “inactive” throughout. In the case of `CCc1ccc(CCOc2ccc(CC3SC(=O)NC3=O)cc2)nc1` (configuration not stated), in experiment [1], the Potency result is “inactive”. Further, the compound was classed as inactive in experiment [4]. As to `Clc1ccc(Nc2nnc(Cc3ccncc3)c3ccccc23)cc1`, the Potency entry in experiment [1] and in experiment [3] was “inactive” in each case. Take `COc1ccccc1[C@H](c1cccc2ccccc12)[C@@](C)(C#N)C(=O)N1CCC(c2cccc(C(F)(F)F)c2)CC1`: the Potency entry in experiment [1], in experiment [2] and in experiment [3] was “inactive” each time. Take `C[C@@H]1CN(Cc2ccc(F)cc2)[C@@H](C)CN1C(=O)c1cc2c(C(=O)C(=O)N(C)C)cn(C)c2cc1Cl`: the Potency result in experiment [1], in experiment [2] and in experiment [3] was “inactive” throughout.

Turning to `O=C(Nc1ccc(F)c(C(F)(F)F)c1)Nc1nnc(-c2ccncc2)s1`, in experiment [1], the Potency entry is “inactive”. In addition, the Potency was 8.91 µM (active) in experiment [2] and 2.82 µM (active) in experiment [3].
